Hits are enriched below; roughly 1.9% of the tested compounds scored in any of these assays.
PERK inhibitor = block of dimerizer-induced PERK translation repression, primary screen, PERK inhibitor project, CHO PERK-DD cells, SEAP luminescence, HTS; Eukaryotic translation initiation factor 2-alpha kinase 3 (Homo sapiens), Q9NZJ5; CHO PERK-DD fusion, SEAP luminescence translation reporter; inhibition, % at 5.6 µM; hit rate 0.17% among 220,000; AID 1416, 2008;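 active means inhibition above the mean inhibition of all tested compounds plus 3 SD, set separately per screening campaign, cut at about 2.9% in these data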;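 further: PERK kinase domain activated by AP20187 dimerizer at 100 nM; 0% = DMSO with dimerizer and 100% = rapamycin at 8.4 µM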
MLLE-PAM2 inh = inhibitors of PABP1 MLLE–PAM2 peptide binding, primary screen, biochemical, fluorescence polarization, FITC-PAM2, GST-MLLE; hit rate 0.36% among 360,000; inhibition, % at 20 µM; Polyadenylate-binding protein 1 (Homo sapiens), P11940; AID 588489, 2011; in the data active means inhibition above about 35%, passing the limit was not always enough;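 further: plate controls were DMSO wells with GST-MLLE for no effect and wells lacking GST-MLLE protein for full effect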
Target sequence (P11940 whole entry, looked up): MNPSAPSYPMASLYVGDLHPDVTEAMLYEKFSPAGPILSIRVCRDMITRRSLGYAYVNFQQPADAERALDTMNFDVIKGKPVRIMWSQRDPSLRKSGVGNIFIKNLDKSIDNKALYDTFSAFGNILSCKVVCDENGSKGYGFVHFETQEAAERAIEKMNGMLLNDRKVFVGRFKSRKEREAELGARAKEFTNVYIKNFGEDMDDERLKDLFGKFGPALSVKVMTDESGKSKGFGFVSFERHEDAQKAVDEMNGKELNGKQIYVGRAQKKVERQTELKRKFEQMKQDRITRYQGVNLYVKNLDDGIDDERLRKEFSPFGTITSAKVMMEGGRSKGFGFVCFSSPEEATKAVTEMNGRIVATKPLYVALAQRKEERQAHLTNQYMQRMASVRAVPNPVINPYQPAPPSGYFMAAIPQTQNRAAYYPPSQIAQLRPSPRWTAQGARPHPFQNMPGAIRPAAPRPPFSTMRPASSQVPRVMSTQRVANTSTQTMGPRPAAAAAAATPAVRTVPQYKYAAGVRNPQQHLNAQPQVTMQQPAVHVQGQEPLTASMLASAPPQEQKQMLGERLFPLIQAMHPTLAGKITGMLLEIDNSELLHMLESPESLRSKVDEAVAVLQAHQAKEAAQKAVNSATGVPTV
PABP polyA inh = PABP poly(A) RNA binding inhibitors, primary screen, biochemical, fluorescence polarization, uHTS. hit rate 1% among 290,000. Polyadenylate-binding protein 1 (Homo sapiens), P11940. AID 2014, 2009. inhibition, % at 35 µM;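 further: calls also rest on retests at 20 µM and on dose response follow-up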
GRK2 aptamer HTS = compounds blocking aptamer binding on GRK2 – biochemical, human GRK2, bead flow cytometry, HTS, primary screen; FAM-aptamer displacement from GRK2; Beta-adrenergic receptor kinase 1 (Homo sapiens), P25098; inhibition of aptamer binding, % at 10 µM; hit rate 0.59% among 330,000;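 active means inhibition of aptamer binding above 40%, roughly 3 SD of noise, on plates passing a quality check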;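 further: median bead fluorescence of bound FAM aptamer so fluorescent compounds give negative values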
eIF4H FP inh = human eIF4H binding inhibitors, primary screen, translation initiation inhibitor project, biochemical, uHTS, fluorescence polarization; Eukaryotic translation initiation factor 4H (Homo sapiens), Q15056; eIF4H fluorescence polarization binding assay; inhibition, % at 35 µM; hit rate 0.94% among 290,000; AID 2012, 2009;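 further: calls also rest on retests at 20 µM and on dose response follow-up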
* = called active by the depositor; ? = inconclusive; . = no result given; ! = not confirmed by another sample. Unless noted, how the calls were made is not given here.

SMILES	PERK inhibitor	MLLE-PAM2 inh	PABP polyA inh	GRK2 aptamer HTS	eIF4H FP inh
COc1ccc(C(=O)C2CCCN(Cc3cccc(C)n3)C2)c(OC)c1 (centres undefined)	-1	-6	59*	0	92*
NC(=O)c1ccc(N=Cc2c(O)n(Cc3ccco3)c(=O)[nH]c2=O)cc1	1	-4	9.7*	8	55
COc1cc2c(cc1OC)C(c1c(O)n(CCc3ccccc3)c(=S)[nH]c1=O)NCC2 (centres undefined)	1	.	40*	2	?
COc1ccc(CN2CCN(Cc3ccccc3F)CC2)cc1	.	-3	14	1	5
Nc1cncc(C(=O)O)c1	2	12	21	0	53*!
CCCCCCC(=O)N/N=C/c1c(O)n(CCCC)c(=S)[nH]c1=O	1	-17	-24	0	4
N#Cc1cn(C2OC(CO)C(O)C2O)c2ncnc(N)c12 (centres undefined)	.	-6	.	.	.
C[N+]1(C)C2CCC1CC(OC(=O)c1ccco1)C2 (centres undefined)	3.3*	-103	.	2	.
COc1ccc(C(=O)C2CCCN(Cc3ccc(C)s3)C2)c(OC)c1 (centres undefined)	0	0	-5	0	-7
CN1/C(=C\C=C\C2=[N+](C)c3ccc4ccccc4c3C2(C)C)C(C)(C)c2ccccc21	-3	.	?	84*	?
C[N+](C)(C)CCc1ccc(O)cc1	1	-121	55*	0	?
CCn1nc(-c2ccccc2)nc2c(=O)n(C)c(=O)nc1-2	0	-1	-7	54*	?
C=CCN1C(=O)/C(=C/c2ccc(Br)s2)C(=O)NC1=S	.	-66	6	6	20
Nc1ccc2ccccc2c1	.	8	.	.	.
O=C1NC(=O)N(c2ccc3c(c2)OCO3)C(=O)/C1=C/c1ccsc1	0	3	10	7	23
COc1ccc(/C=C2/C(=O)NC(=O)N(Cc3ccco3)C2=O)cc1	0	.	?	82*	?
C[N+]1(C)C2CCC1CC(OC(=O)c1c[nH]c3ccccc13)C2 (centres undefined)	.	-126	.	2	.
COC(=O)C1=C(c2ccc(OC)c(OC)c2)C[C@@H]2CC[C@H]1N2C(=O)N1CCC(O)CC1	.	3	.	0	.
Cn1cccc1/C=C1\C(=O)NC(=O)N(Cc2ccco2)C1=O	1	-20	-10	.	59
CN1CC(C(=O)c2cccc(C(F)(F)F)c2)C(c2ccc(Cl)cc2)C1 (centres undefined)	.	-14	-6	0	0
O=C(C(=C1N(Cc2ccc(Cl)nc2)CCN1Cc1ccc(Cl)nc1)[N+](=O)[O-])C(Cl)Cl	.	-4	1	44*	-3
CCCNC(=O)N1[C@H]2CC[C@@H]1C(C(=O)OC)=C(c1ccc(C(C)=O)cc1)C2	.	-3	.	0	.
O=c1c2ccccc2[se]n1-c1ccccc1	1	37*	7	4	-2
CCCCC(=O)N/N=C/c1c(O)n(CC)c(=S)[nH]c1=O	0	-7	2	2	56*
COc1cc(N2CCOCC2)ccc1C=C1C(=O)NC(=O)NC1=O	0	1	4.4*	0	69*
O=c1[nH]c(=O)n(Cc2ccco2)c(O)c1C=NCc1cccs1	-1	-2	1	3	0
O=c1[nH]c(=S)n(Cc2ccco2)c(O)c1C=NCc1cccs1	0	21	34*	0	53*
CN(C)C1C(=O)C(C(N)=O)=C(O)C2(O)C(=O)C3=C(O)c4c(O)cccc4C(C)(O)C3C(O)C12 (centres undefined)	.	21	100*	3	99*
O=S(=O)(c1ccccc1)N1CCN2CCCC2C1 (centres undefined)	.	4	82*	9	96*
CCN1C(=O)/C(=C\c2ccc([N+](=O)[O-])s2)C(=O)NC1=S	2	.	3.4*	.	52*

Screens deposited in PubChem by several laboratories.
